Screens deposited in PubChem by National Center for Advancing Translational Sciences (NCATS).
Most compounds without a hit are left out; they make up all but 12% or so of the library.
JMJD2A Tudor inh – qHTS Assay for Inhibitors of JMJD2A-Tudor Domain | AlphaScreen JMJD2A-Tudor / H3K4me3 peptide binding | Potency, µM (top dose mostly 114 µM), most hits filed as inhibitors | actives 4.4% (n = 390,000) | AID 504339, 2011; further: nearly all actives have a fitted effect of over 50% in size
L3MBTL1 inh – qHTS Assay for the Inhibitors of L3MBTL1 | Lethal(3)malignant brain tumor-like protein 1 (Homo sapiens), Q9Y468 | AlphaScreen L3MBTL1–H3K9me1 peptide binding | Potency, µM (series often up to 57.1 µM), hits mostly inhibitors | actives 0.66% (n = 230,000) | AID 485360, 2010; further: nearly all actives have a fitted effect of over 60% in size
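L3MBTL1 50 nM + b-AHA-H3(1-15)K9me1 75 nM, 30 min RT; compound added, 30 min RT; streptavidin donor/Ni-chelate acceptor beads 10 ug/mL each final, 30 min RT dark; AlphaScreen read.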
Sfp PPTase inh – qHTS Assay for Inhibitors of Bacillus subtilis Sfp phosphopantetheinyl transferase (PPTase) | 4'-phosphopantetheinyl transferase ffp (Bacillus subtilis), Q9F4F7 | Potency, µM, most hits filed as inhibitors | AID 1490, 2009 | Biochemical Sfp PPTase activity, qHTS | actives 3.5% (n = 310,000);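 further: the enzyme is Sfp with the accession as filed and its product quenches rhodamine fluorescence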
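Fluorescence-quenching assay: 15 nM Sfp-PPTase preincubated 15 min at room temperature with compound, then 5 uM rhodamine-CoA and 12.5 uM BHQ-2-labelled YbbR peptide added. Fluorescence (ex 525/em 598 nm) read at start and after 30 min; difference gives rate.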
BAZ2B inh – qHTS Assay for Inhibitors of BAZ2B. AID 504333, 2011. AlphaScreen BAZ2B-H3K14Ac peptide displacement. Bromodomain adjacent to zinc finger domain protein 2B (Homo sapiens), Q9UIF8. actives 4.4% (n = 360,000). Potency, µM (top dose mostly 114 µM), most hits filed as inhibitors; further: nearly all actives have a fitted effect of over 60% in size
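Compounds, titrated to a top concentration of 110 uM, were incubated 30 min at room temperature with preformed BAZ2B/acetyl-K14 H3 peptide complex (50 nM each). Proximity signal was measured by AlphaScreen after 20 min with beads.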
HP1b binding inh – HTS for Inhibitors of HP1-beta Chromodomain Interactions with Methylated Histone Tails | AlphaScreen HP1-beta / biotin-H3K9me3 peptide binding | Chromobox protein homolog 1 (Homo sapiens), P83916 | Potency, µM (doses to about 114 µM), most hits filed as inhibitors | actives 0.56% (n = 390,000); further: nearly all actives have a fitted effect of over 70% in size
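Compound inhibition of the preformed complex between 50 nM HP1-beta and 50 nM biotinylated H3K9me3 peptide was read by AlphaScreen. Buffer was PBS pH 7.4 with 0.01% Tween-20. Incubations ran 30 min at room temperature, with 10 ug/mL donor/acceptor beads.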
G9a inh – qHTS Assay for Inhibitors of Histone Lysine Methyltransferase G9a; Histone-lysine N-methyltransferase EHMT2 (Homo sapiens), Q96KQ7; G9a H3K9 monomethylation, AlphaScreen, 2 h; Potency, µM (highest dose often 102 µM), usual class: inhibitors; actives 8.8% (n = 350,000); further: nearly all actives have a fitted effect of over 75% in size
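Enzyme 20 nM + cpd, 15 min RT; add b-H3K9 pep 500 nM / SAM 20 uM; 2 h RT; anti-H3K9me1 Ab 0.5 ug/mL + SA donor / anti-rabbit acceptor beads 20 ug/mL each, 10 min; AlphaScreen read.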
Hits are given with their value; ! = not confirmed by another sample; [ ] = another dose, or the depositor's remark. The call rests on the fitted dose curve; in most records, active means well fitted curve in the direction sought with a large enough effect; inconclusive means small, poorly fitted or top-dose-only effect, or another doubt; inactive means no such curve, though single readings can be large; an effect the other way counts as inactive or inconclusive.

Cc1ccc2c(c1)c1nnc(SCC(=O)N3CCN(c4ccc(F)cc4)CC3)nc1n2CC(=O)O was read as JMJD2A Tudor inh inactive, L3MBTL1 inh inactive, Sfp PPTase inh 71µM, BAZ2B inh inactive, HP1b binding inh inactive and G9a inh inactive.
Screening Cc1oc2c(C)c3oc(=O)c(CC(=O)N4CCCCC4)c(C)c3cc2c1C returned JMJD2A Tudor inh inactive, BAZ2B inh inactive, HP1b binding inh inactive and G9a inh inactive.
For CCc1ccc(NC(=O)Cn2c(=O)n(CCCC(=O)NCCc3ccc(OC)c(OC)c3)c(=O)c3ccccc32)cc1 the results were JMJD2A Tudor inh inactive, BAZ2B inh inactive, HP1b binding inh inactive and G9a inh inactive.
Screening NNC(=O)c1nnsc1-c1csnn1 returned JMJD2A Tudor inh 79.4µM and HP1b binding inh inactive.
For COc1ccccc1CN1C(=O)[C@H]2Cc3c([nH]c4ccccc34)C(C)(C)N2C1=O the results were JMJD2A Tudor inh inactive and HP1b binding inh inactive.
For S=c1[nH]nc(-c2ccc(Cl)cc2)n1/N=C/c1ccco1 the results were JMJD2A Tudor inh 40µM, L3MBTL1 inh inactive, Sfp PPTase inh inactive, BAZ2B inh inactive, HP1b binding inh inactive and G9a inh 0.89µM.
COc1ccc(CCC(=O)OCC(=O)c2c(N)n(CC(C)C)c(=O)n(C)c2=O)cc1 was read as JMJD2A Tudor inh inactive, Sfp PPTase inh inactive, BAZ2B inh inconclusive, HP1b binding inh inactive and G9a inh 79.4µM.
Screening CCOC(=O)CNC(=O)O[C@@H]1Cc2cc(OC)ccc2O[C@H]1c1cccc(OC)c1 returned Sfp PPTase inh inactive.
Screening CCC(=O)Nc1sc(C(=O)Nc2ccccc2F)c(C)c1C(=O)OC returned JMJD2A Tudor inh inactive, L3MBTL1 inh inactive, Sfp PPTase inh inactive, BAZ2B inh inactive and HP1b binding inh inactive.
For Cc1[nH]c2ccc(-c3nnc(SCC(=O)NCc4ccco4)n3Cc3ccccc3)cc2c1C the results were JMJD2A Tudor inh 56.2µM, Sfp PPTase inh inactive, BAZ2B inh 56.2µM, HP1b binding inh inactive and G9a inh 39.8µM.
Screening CCn1c2ccccc2c2nnc(N3CCN(c4ccc(OC)cc4)CC3)nc21 returned JMJD2A Tudor inh inactive, BAZ2B inh inactive, HP1b binding inh inactive and G9a inh inactive.
Screening OCc1c[nH]c(=S)n1CCOc1cccc(C(F)(F)F)c1 returned JMJD2A Tudor inh 22µM, Sfp PPTase inh inconclusive, BAZ2B inh inactive, HP1b binding inh inactive and G9a inh inconclusive.
O=C(Nc1ccc(N2CCCCC2)cc1)c1ccccc1 was read as JMJD2A Tudor inh inactive, L3MBTL1 inh inactive, Sfp PPTase inh inactive, BAZ2B inh inactive, HP1b binding inh inactive and G9a inh inconclusive.
CCOc1cc(-c2nc(C)c(C(C)=O)n2O)ccc1OCC(=O)Nc1ccc(F)cc1 was read as JMJD2A Tudor inh inactive, L3MBTL1 inh inactive, Sfp PPTase inh inactive, BAZ2B inh inactive, HP1b binding inh inactive and G9a inh 50µM.
`CC(CC(=O)Nc1cccnc1)c1ccccc1` (configuration not stated) gave JMJD2A Tudor inh inactive, L3MBTL1 inh inactive, Sfp PPTase inh inactive, BAZ2B inh inactive, HP1b binding inh inactive and G9a inh inactive.
For S=c1[nH]nc(C2CCCCC2)n1/N=C/c1cccs1 the results were JMJD2A Tudor inh 50µM, L3MBTL1 inh inactive, Sfp PPTase inh inactive, BAZ2B inh inactive, HP1b binding inh inactive and G9a inh inconclusive.
CCCCn1c(SCC(=O)NCc2ccco2)nc2ccccc2c1=O was read as JMJD2A Tudor inh inactive, Sfp PPTase inh inactive, BAZ2B inh inactive, HP1b binding inh inactive and G9a inh inactive.
CC(C)C(NCc1c(Cl)cccc1Cl)C(=O)O (configuration not stated) was read as JMJD2A Tudor inh inactive, L3MBTL1 inh inactive, Sfp PPTase inh inactive, BAZ2B inh inactive, HP1b binding inh inactive and G9a inh 79µM.
For CCCCN(C)CCNC(=O)c1cc(-c2cccnc2)nc2ccc(S(=O)(=O)N3CCC(C)CC3)cc12 the results were JMJD2A Tudor inh inconclusive, Sfp PPTase inh inactive, BAZ2B inh inactive, HP1b binding inh inactive and G9a inh 50µM.
For O=C(O)CN1C(=O)S/C(=C\c2cccnc2)C1=O the results were JMJD2A Tudor inh inactive, Sfp PPTase inh 56µM, BAZ2B inh 50µM and HP1b binding inh inactive.
For O=C1CC(c2nc3ccccc3n2CCCOc2ccccc2)CN1c1ccc(F)cc1 (configuration not stated) the results were JMJD2A Tudor inh inactive, BAZ2B inh inactive, HP1b binding inh inactive and G9a inh inactive.
`CCN(CCCNC(=O)c1nn(-c2ccc(C)cc2)c(=O)c2c1c1ccccc1n2C)c1ccccc1` gave JMJD2A Tudor inh inactive, HP1b binding inh inactive and G9a inh inactive.
Screening O=S(=O)(NNc1cccc(Cl)n1)c1ccc(Cl)cc1 returned JMJD2A Tudor inh inactive, Sfp PPTase inh 39.8µM, BAZ2B inh inactive and HP1b binding inh inactive.
CC/C(=N\NC(=S)Nc1ccc(OC)cc1)c1ccc(OC(F)F)cc1 was read as JMJD2A Tudor inh inconclusive, L3MBTL1 inh inactive, Sfp PPTase inh inactive, BAZ2B inh inconclusive, HP1b binding inh inconclusive and G9a inh 40µM.
COCc1nnc(NC(=O)CCCOc2ccccc2OC)s1 was read as JMJD2A Tudor inh 50µM, L3MBTL1 inh inactive, Sfp PPTase inh inactive, BAZ2B inh inactive, HP1b binding inh inactive and G9a inh inconclusive.
Screening CN(C)c1ccc(C(=O)OCc2ccccc2)cc1 returned JMJD2A Tudor inh inactive[11.4 µM], Sfp PPTase inh inactive, BAZ2B inh inactive, HP1b binding inh inactive and G9a inh inactive.
For O=C(O)c1cccc(N2C(=O)c3cc([N+](=O)[O-])cc4cc([N+](=O)[O-])cc(c34)C2=O)c1 the results were JMJD2A Tudor inh 50µM, L3MBTL1 inh 32µM, Sfp PPTase inh inactive, BAZ2B inh 56µM and HP1b binding inh inconclusive.
For O=C(COc1ccc(Cl)cc1)Nc1nnc(S(=O)(=O)N2CCCCCC2)s1 the results were JMJD2A Tudor inh 10µM!, L3MBTL1 inh inactive, Sfp PPTase inh inactive, BAZ2B inh 1.78µM!, HP1b binding inh inconclusive and G9a inh 3.16µM!.
`CCN(CC)c1nn2c(=O)c(C(=O)NCCc3cccc(C)c3)cnc2s1` gave JMJD2A Tudor inh inactive, BAZ2B inh inactive, HP1b binding inh inactive and G9a inh inactive.
CCCCCNC(=O)C1CCC(Cn2c(=O)c3sccc3n(CC)c2=O)CC1 (configuration not stated) was read as JMJD2A Tudor inh inactive, BAZ2B inh inactive, HP1b binding inh inactive and G9a inh inactive.
